Experimental data: the supplement of paper PMC6555819

Legend:
Test in all cases: PBM binding z-score (relative to random genomic background probes); higher = stronger binding; sequences stand for … in GC…GCGATTGACAGCGTAGAATGAAGG
[1] = tested on: FXR:RXRa (NR concentration 270 nM, RXRa partner concentration 90 nM)
Procedure, shortened: (§1)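 For binding z-scores, the reference was random background probes on custom Agilent 4×180K protein-binding microarrays. These arrays were incubated 1 h with ligand-free nuclear receptor dimers in PBS pH 7.4, 2% milk, 0.02% Triton X-100, 1 mM DTT, 0.2 mg/mL BSA and 0.4 mg/ml salmon testes DNA. Fluorescence was scanned after antibody detection of each partner (one per run) and regression-normalized.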

[2] = tested on: LXRa:RXRa (NR concentration 270 nM, RXRa partner concentration 90 nM)
Procedure, shortened: as §1

[3] = tested on: LXRa homodimer (NR concentration 270 nM)
Procedure, shortened: as §1

[4] = tested on: LXRb:RXRa (NR concentration 270 nM, RXRa partner concentration 90 nM)
Procedure, shortened: as §1

[5] = tested on: LXRb homodimer (NR concentration 270 nM)
Procedure, shortened: as §1

[6] = tested on: PPARa:RXRa (NR concentration 270 nM, RXRa partner concentration 90 nM)
Procedure, shortened: as §1

[7] = tested on: PPARg:RXRa (NR concentration 180 nM, RXRa partner concentration 90 nM)
Procedure, shortened: as §1

[8] = tested on: PPARg:RXRa 270nM:90nM, anti-RXR (NR concentration 270 nM, RXRa partner concentration 90 nM)
Procedure, shortened: as §1

[9] = tested on: PPARg:RXRa 30nM:10nM, anti-RXR (NR concentration 30 nM, RXRa partner concentration 10 nM)
Procedure, shortened: as §1

[10] = tested on: PPARg:RXRa 90nM:30nM, anti-RXR (NR concentration 90 nM, RXRa partner concentration 30 nM)
Procedure, shortened: as §1

| Sequence | PBM binding z-score [1] | PBM binding z-score [2] | PBM binding z-score [3] | PBM binding z-score [4] | PBM binding z-score [5] | PBM binding z-score [6] | PBM binding z-score [7] | PBM binding z-score [8] | PBM binding z-score [9] | PBM binding z-score [10] |
| --- | --- | --- | --- | --- | --- | --- | --- | --- | --- | --- |
| CTACCAAGGTTAACAAGGTCGTTGATTACTATTC | 2.61 | 3.3 | 1.09 | 2.89 | 0.472 | 3.28 | 1.03 | 1.76 | 0.841 | 1.46 |
| TTACCAAGGTGATAGGTCGTTGATGCACGCCTTG | 0.534 | 0.702 | -0.126 | 0.514 | -0.482 | 2.84 | 4.06 | 5.47 | 3.82 | 5.61 |
| GCAGACAGTTGAAACGCAGGTAACTCAGGGTGGC | -0.0356 | -0.382 | -0.506 | -0.476 | -0.589 | -0.162 | 0.287 | -0.573 | -0.78 | -0.65 |
| CCTATTAGTTGACCATAAGGGCAACCTAAGCTCG | 1.15 | 0.43 | 0.487 | 0.701 | 0.685 | 0.846 | 0.521 | 0.842 | 0.125 | 0.491 |
| ACTCCGAGGACAAAGGTCAGAGCTACGCCAGTGA | 4.86 | 4.4 | 1.86 | 3.99 | 0.764 | 4.91 | 8.48 | 7.6 | 6.18 | 8.09 |
| ACCATTAGTTGACTTAGGGCAACCGATACGACGC | 0.502 | 0.629 | 0.679 | 0.464 | 0.693 | 0.273 | 1.06 | 0.133 | 0.182 | 0.582 |
| ATATCTAGGTAACCAAGTTCAGTGAATGCCGAAC | 0.636 | 0.866 | 0.932 | 0.565 | 0.434 | 2.98 | 4.48 | 3.23 | 1.23 | 2.32 |
| CCGACTGGGGCATAGGGTTACCATAAGCCAGCCC | 0.216 | 1.62 | -0.605 | 0.389 | -0.905 | 2.07 | 3.45 | 4.29 | 2.36 | 4 |
| TTACCAAGGTGCGCTGAGGTCGTTGATCCAACTC | 0.911 | 0.599 | 0.0298 | 0.588 | -0.404 | 0.971 | -0.397 | -0.0544 | -0.287 | 0.0957 |
| CAAACTAGATCAAGAGGTCAAAGTCCGCTTCCCG | 4.72 | 5.55 | 6.71 | 5.21 | 1.87 | 5.77 | 4.08 | 4.85 | 2.67 | 4.71 |
| ACTATTACTTGAGACGAGGGCAACCGATAGGTTG | 0.529 | 0.528 | 0.422 | 0.481 | 1.02 | 0.44 | 0.912 | 0.46 | 0.448 | 0.266 |
| GCATATAGGTAGTACAAGGTGAAAGTCCGATTGT | 1.03 | 0.23 | -0.159 | 0.269 | -0.562 | 1.16 | 0.674 | 0.733 | 0.197 | 0.775 |
